Among the test systems are DU-145 prostate; K-562 leukemia; MALME-3M melanoma; MDA-MB-231 breast; RXF 393 renal; SF-268 CNS; SF-295 CNS; SF-539 CNS; UACC-257 melanoma; M14 melanoma; HCT-15 colon; HT29 colon; SNB-75 CNS; SNB-19 CNS; PC-3 prostate; SK-MEL-5 melanoma; UACC-62 melanoma; LOX IMVI melanoma; SK-MEL-28 melanoma; U251 CNS.
Experiment in all cases: NCI-60 one-dose screen, 48 h (100 = growth as untreated, 0 = no growth, -100 = all killed)
What all share (conditions): 10 µM unless noted

Structures are written as SMILES. The panel holds about 83,000 compounds, 20% with a hit somewhere; the sample as a whole holds those more often.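 Interpretation: 100, growth as untreated; towards 0, rising growth inhibition; 0, no net growth; 0 to -100, cell death. Compounds scoring below 10 were considered active.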 Unmarked numbers belong to inactive results. Calls of active or inactive are those of the source.

Take `COc1ccc(Cn2cc(C(=O)N=Nc3c(O)[nH]c4c(C)cccc34)nn2)cc1`: the growth in the assay on DU-145 prostate is 60.4%; in the assay with K-562 leukemia, 63.2%; in the assay with MALME-3M melanoma, 40.5%; with MDA-MB-231 breast, 51%; in the assay on RXF 393 renal, 81.9%; in the assay with SF-268 CNS, 87.3%. For the same compound, the growth is 111% with SF-295 CNS; 80.1% in the assay on SF-539 CNS; 93.7% in the assay with UACC-257 melanoma; 71.9% in the assay on M14 melanoma; 68% with HCT-15 colon; 67.4% in the assay with HT29 colon. In addition, the growth with SNB-75 CNS is 27.3%; in the assay on SNB-19 CNS, 97.5%; in the assay with PC-3 prostate it was 61.3%; with SK-MEL-5 melanoma, 93.8%; in the assay with UACC-62 melanoma, 74.1%; with LOX IMVI melanoma it was 75.3%. Further, in the assay on SK-MEL-28 melanoma, the growth is 94.9%.
As to `O=C(NNc1cnccn1)c1nc2cc(F)ccc2n2cccc12`, the growth in the assay with DU-145 prostate was 25.7%; with K-562 leukemia it was 10.8%; in the assay with MALME-3M melanoma, 11%; in the assay with MDA-MB-231 breast, 27.5%; in the assay on RXF 393 renal, 9.53% (active); in the assay on SF-268 CNS, 26%. Further, the growth in the assay on SF-295 CNS is 12.9%; with SF-539 CNS, 5.57% (active); in the assay with UACC-257 melanoma, -9.5% (active); with M14 melanoma, 5.33% (active); in the assay on HCT-15 colon it was 25.7%; in the assay with HT29 colon, 27.9%. For the same compound, the growth in the assay on SNB-75 CNS is 41.1%; in the assay with SNB-19 CNS, 26.2%; with U251 CNS it was 14%; in the assay with PC-3 prostate, 29.4%; with SK-MEL-5 melanoma, -48.2% (active); in the assay with UACC-62 melanoma, -21.1% (active). For the same compound, the growth with SK-MEL-28 melanoma is 21%.
For the compound `O=C(c1c[nH]c2ccccc12)c1n[nH]c(=S)n1-c1cccc(Br)c1`, the growth with DU-145 prostate was 103%; in the assay on K-562 leukemia it was 84.6%; with MALME-3M melanoma, 95.4%; in the assay on MDA-MB-231 breast, 76.9%; in the assay on RXF 393 renal it was 104%; with SF-268 CNS it was 95.4%. Besides, the growth in the assay on SF-295 CNS was 102%; in the assay on SF-539 CNS, 106%; in the assay on UACC-257 melanoma it was 97.4%; in the assay on M14 melanoma, 99.3%; in the assay with HCT-15 colon it was 40.9%; with HT29 colon, 96.2%. Besides, the growth in the assay with SNB-75 CNS is 83.2%; with SNB-19 CNS it was 93.8%; in the assay on U251 CNS, 97.3%; in the assay on PC-3 prostate, 87.8%; with SK-MEL-5 melanoma, 28%; with UACC-62 melanoma, 51.9%. The growth in the assay on SK-MEL-28 melanoma is 105%.
As to `CCOC(=O)C(=CNc1cnc(Nc2ccc(N3CCOCC3)cc2)nc1Oc1ccc(OC)cc1)C(=O)OCC`, the growth is 73% in the assay with DU-145 prostate; 49.2% in the assay with K-562 leukemia; 39% in the assay with MALME-3M melanoma; 59.7% with MDA-MB-231 breast; 89.2% in the assay on RXF 393 renal; 69.7% with SF-268 CNS. For the same compound, the growth in the assay with SF-295 CNS was 75.9%; with SF-539 CNS, 24.7%; with UACC-257 melanoma it was 87.4%; with M14 melanoma it was 63.7%; with HCT-15 colon, 69.4%; with HT29 colon, 40.6%. Moreover, the growth in the assay with SNB-75 CNS was -14.3% (active); in the assay with SNB-19 CNS, 41.7%; in the assay on PC-3 prostate, 67.7%; with SK-MEL-5 melanoma it was 74%; in the assay with UACC-62 melanoma, 47.1%; with LOX IMVI melanoma, 39.3%. Also, the growth with SK-MEL-28 melanoma is 76.6%.
`CCN(CC)c1ccc(/C=N/NC(=O)Cc2ccc(Nc3ccnc(C(F)(F)F)c3)cc2)c(O)c1`: the growth is 18.3% in the assay on DU-145 prostate; 23.1% with K-562 leukemia; 15.5% in the assay on MALME-3M melanoma; 43% in the assay with MDA-MB-231 breast; 45.8% with RXF 393 renal; 18% in the assay with SF-268 CNS. For the same compound, the growth in the assay on SF-295 CNS was 17.9%; in the assay on SF-539 CNS, 17.1%; in the assay on UACC-257 melanoma it was 37.4%; with M14 melanoma it was -18.3% (active); in the assay on HCT-15 colon, 33.2%; in the assay on HT29 colon, 33.1%. Also, the growth with SNB-75 CNS was 5.89% (active); in the assay on SNB-19 CNS, 30.9%; with U251 CNS, 25.7%; in the assay on PC-3 prostate, 53.3%; in the assay on SK-MEL-5 melanoma, 27.1%; with UACC-62 melanoma, 20.6%. Moreover, the growth in the assay with SK-MEL-28 melanoma is 31.7%.
For `Nc1ccc(-c2csc(-n3[nH]c(=O)ccc3=O)n2)cc1`, the growth in the assay with DU-145 prostate is 107%; in the assay on K-562 leukemia, 103%; with MALME-3M melanoma, 101%; in the assay with MDA-MB-231 breast, 101%; with RXF 393 renal it was 93.8%; in the assay with SF-268 CNS, 102%. The growth was 102% in the assay on SF-295 CNS; 105% with SF-539 CNS; 103% in the assay on UACC-257 melanoma; 96.2% with M14 melanoma; 89.1% in the assay on HCT-15 colon; 94.5% in the assay with HT29 colon. Moreover, the growth was 99% in the assay on SNB-75 CNS; 98.6% in the assay on SNB-19 CNS; 96.2% with PC-3 prostate; -99.6% (active) in the assay with SK-MEL-5 melanoma; 101% with UACC-62 melanoma; 102% in the assay with LOX IMVI melanoma. In addition, in the assay with SK-MEL-28 melanoma, the growth was 108%.
On to `CCCCCN(CCCCC)CC(O)c1cc(C)c2ccc3cc(C(C)C)ccc3c2c1` (configuration not stated), for which the growth in the assay on DU-145 prostate was -77.1% (active); in the assay on K-562 leukemia it was -16.2% (active); in the assay with MALME-3M melanoma, 53.9%; in the assay with MDA-MB-231 breast, -47.6% (active); with RXF 393 renal, -88.2% (active); in the assay with SF-268 CNS, -61.7% (active). The growth was 103% with SF-295 CNS; -78.3% (active) with SF-539 CNS; 105% in the assay with UACC-257 melanoma; 20.3% in the assay with M14 melanoma; -86.3% (active) in the assay with HCT-15 colon; -43.9% (active) in the assay with HT29 colon. Also, the growth in the assay with SNB-75 CNS is 75.8%; with U251 CNS, -87.4% (active); with PC-3 prostate it was 53.3%; in the assay with SK-MEL-5 melanoma, 79.1%; with UACC-62 melanoma it was 91.3%; in the assay on LOX IMVI melanoma, -93.9% (active). The growth with SK-MEL-28 melanoma was 88.1%.
As for `O=C(Nc1ncccc1OCc1ccccc1)NC1CCCCCC1`, the growth in the assay with DU-145 prostate was 92%; in the assay on K-562 leukemia it was 70.6%; in the assay on MALME-3M melanoma, 90.2%; in the assay on MDA-MB-231 breast it was 90.1%; in the assay with RXF 393 renal, 106%; in the assay on SF-268 CNS, 92.3%. For the same compound, the growth with SF-295 CNS is 85.4%; in the assay with SF-539 CNS it was 98.2%; in the assay with UACC-257 melanoma, 105%; in the assay on M14 melanoma, 95.3%; in the assay with HCT-15 colon it was 80.7%; in the assay with HT29 colon, 74.6%. In addition, the growth was 97.7% in the assay on SNB-75 CNS; 96.2% with U251 CNS; 48.1% with PC-3 prostate; 69.1% in the assay with SK-MEL-5 melanoma; 71.6% in the assay on UACC-62 melanoma; 90.6% with LOX IMVI melanoma. Further, in the assay with SK-MEL-28 melanoma, the growth is 93.6%.

The record behind these values is PubChem BioAssay (NCI).
